This is an account of results in PubChem BioAssay AID1558 (National Center for Advancing Translational Sciences (NCATS), 2009).

Where “and” joins values, the source holds several entries; their conditions need not be identical. Equal entries are not always repeated. Records with an inconclusive call do not appear. A structure can be active in one record and inactive in another. Calls of active or inactive are those of the source. Calls come from the whole dose curve; as a rule, active = well fitted inhibition curve with a large enough effect; inconclusive = small, poorly fitted or top-dose-only effect; inactive = flat fitted curve, though single readings scatter.

Sequence of Microtubule-associated protein tau (Homo sapiens) (P10636 561-689 P618L limits assumed): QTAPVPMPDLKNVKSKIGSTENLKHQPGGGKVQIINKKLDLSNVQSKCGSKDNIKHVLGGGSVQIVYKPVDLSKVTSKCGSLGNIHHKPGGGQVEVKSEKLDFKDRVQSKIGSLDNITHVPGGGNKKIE

This assay has as its target Microtubule-associated protein tau (Homo sapiens) (UniProt P10636). Briefly: Confirmation Concentration-Response Assay for Inhibitors of Tau Fibril Formation, Thioflavin T Binding. Conditions: recombinant tau K18 P301L (four-repeat tau fragment) heparin fibrillization, ThT fluorescence; series mostly up to 100 µM; activity change, negative = inhibition: at the top concentration. The text has this: NIH Molecular Libraries Probe Production Network [MLPCN] NIH Chemical Genomics Center [NCGC] MLPCN Grant: X01 MH083262-01 Assay Provider: Carlo Ballatore, University of Pennsylvania NCGC Assay Overview: The microtubule-associated protein tau is an abundant protein in the axons of neurons that stabilizes microtubules. With its ability to modulate microtubule dynamics, tau contributes directly or indirectly, to key structural and regulatory cellular functions. Particularly important is the influence tau exerts on axonal transport, which allows signaling molecules, trophic factors and other essential cellular constituents to travel along the axons. Under pathological conditions, tau becomes sequestered into insoluble aggregates called neurofibrillary tangles. This phenomenon is believed to have pathological consequences by promoting axonal transport deficits that ultimately lead to synaptic dysfunction and neuronal loss. To identify inhibitors of tau aggregation, a heparin-induced tau fibril formation assay was used that employed a recombinantly expressed fragment of tau, K18 (Q242-E372), bearing a P301L mutation (Gustke et al. 1994; Hong et al. 1998). This assay monitors tau fibrillization by Thioflavin T (ThT) fluorescence. Gustke, N., B. Trinczek, et al. (1994). "Domains of tau protein and interactions with microtubules." Biochemistry 33(32): 9511-22. Hong, M., V. Zhukareva, et al. (1998). "Mutation-specific functional impairments in distinct tau isoforms of hereditary FTDP-17." Science 282(5395): 1914-7. Li, W. and V. M. Lee (2006). "Characterization of two VQIXXK motifs for tau fibrillization in vitro." Biochemistry 45(51): 15692-701. von Bergen, M., S. Barghorn, et al. (2001). "Mutations of tau protein in frontotemporal dementia promote aggregation of paired helical filaments by enhancing local beta-structure." J Biol Chem 276(51): 48165-74.
For screening, 2 uL/well human K18 P301L (15 uM unlabeled and 0.24 uM Alexa 594-labeled tau, final concentrations) in reagent buffer (100 mM sodium acetate pH 7) was dispensed into black solid 1536-well plates (Grenier) using a solenoid-based dispenser. Following transfer of 23 nL compound or DMSO vehicle by a pin tool, 2 uL/well heparin (20 uM final concentration) in reagent buffer was added and the plate centrifuged 15 s at 1000 RPM. Plates were incubated 6 hr at 37 C and then 1 uL/well ThT (30 uM final concentration) was added. After a 1 hr ambient incubation, the plates were read by an Envision (Perkin Elmer) to monitor ThT fluorescence (450/8 nm excitation and 510/23 nm emission). Keywords: NIH Roadmap, MLPCN, MLI, MLSMR, NCGC, qHTS, tau, tauopathies, Alzheimer's disease, fibril, neurodegeneration, aggregation
`CCN(c1ccccc1)S(=O)(=O)c1nnc(NC(=O)C(C)(C)C)s1`: the “activity change, negative = inhibition” value is -3.75% (inactive).

Turning to `Nc1scc2c(C(=O)N3CCOCC3)nn(-c3ccccc3)c(=O)c12`, the Potency is 11.2 µM (active). Turning to `O=C(Cc1ccccc1)Nc1sc2c(c1C(=O)Nc1cccc(Cl)c1)CCCC2`, the “activity change, negative = inhibition” value was -11.2% [at 57.1 µM] (inactive). As to `COC(=O)c1c(N)sc2c1C(C(=O)OC)CC2` (stereo not given), the “activity change, negative = inhibition” value is -8.58% [at 57.1 µM] (inactive). As to `COC(=O)c1c(NC(=O)CCCOc2ccc(C)cc2)sc2c1C(C(=O)OC)CC2` (stereo not given), the Potency is 3.55 µM (active). For the molecule `Cc1ccc(N2C(=O)SC(Cc3ccccc3)C2=O)cc1` (stereo not given), the “activity change, negative = inhibition” value is -28.8% (inactive). Consider `O=C(O)CC1S/C(=N/N=C/c2ccc(-c3ccc(Cl)cc3[N+](=O)[O-])o2)NC1=O` (stereo not given), for which the Potency was 1.58 µM (active). Consider `O=C(O)CC1S/C(=N/N=C/c2ccc(-c3ccccc3[N+](=O)[O-])o2)NC1=O` (stereo not given), for which the Potency is 11.2 µM (active). In the case of `CC(=O)Nc1sc(C)c2cnn(-c3ccccc3)c(=O)c12`, the “activity change, negative = inhibition” value was -10.9% [at 57.1 µM] (inactive). On to `CCOC(=O)c1nn(-c2ccccc2)c(=O)c2c(N)scc12`, for which the Potency was 3.98 µM (active) and 7.94 µM (active). As to `Cn1ncc(Cl)c1C(=O)Nc1cccc(Cl)c1`, the Potency was 44.7 µM (active). Take `COc1ccc(-n2nc(C(=O)O)c3csc(N)c3c2=O)cc1`: the Potency is 1 µM (active).

Turning to `Cc1ccc(NC(=O)c2c(NC(=O)Cc3ccccc3)sc3c2CCCC3)cc1`, the “activity change, negative = inhibition” value is -10.5% [at 57.1 µM] (inactive). With `CC(=O)Nc1nc(C)c(-c2csc(Nc3cccc([N+](=O)[O-])c3)n2)s1`, the Potency is 3.55 µM (active). On the same count and under the same terms, for `S=C1Cc2ccccc2N1` the value was 0.631 µM (active); for `CCn1c(CSc2nccn2C)nc2cc(C(=O)O)ccc21`, 39.8 µM (active). Consider `O=C(Nc1nc2ccc(S(=O)(=O)N3CCCC3)cc2s1)c1ccc(F)cc1`, for which the “activity change, negative = inhibition” value was 12.3% (inactive).

Turning to `CCN(CC)c1ccc2oc(=O)c(C)nc2c1`, the Potency was 10 µM (active).

As to `CC(C)c1ccc(NS(=O)(=O)c2ccc3[nH]cc(C(=O)NCCc4ccccc4)c(=O)c3c2)cc1`, the “activity change, negative = inhibition” value is 7.6% (inactive). In the case of `CCOC(=O)c1nn(-c2ccc(OC)cc2)c(=O)c2c(N)scc12`, the Potency is 631 nM (active) and 3.16 µM (active).

For `O=C(Cc1ccccc1)Nc1sc2c(c1C(=O)Nc1ccc(Cl)cc1)CCCC2`, the Potency is 1 µM (active) and inactive. On the same count and under the same terms, the result for `O=C(O)CSc1cc(NS(=O)(=O)c2cccc([N+](=O)[O-])c2)c2ccccc2c1O` reads 2 µM (active); that for `COc1ccc(S(=O)(=O)Nc2cc(Sc3ncn[nH]3)c(O)c3ccccc23)cc1`, 2.82 µM (active); that for `COC(=O)c1c(NC(=O)CCCOc2cccc(C)c2)sc2c1C(C(=O)OC)CC2` (stereo not given), 1.78 µM (active).

In the case of `COc1c(Cl)cccc1NC(=O)c1c(NC(=O)Cc2ccccc2)sc2c1CCCC2`, the “activity change, negative = inhibition” value is -15.4% [at 57.1 µM] (inactive). For `O=C(Nc1ccccc1)Nc1ccccc1`, the “activity change, negative = inhibition” value was 10.8% (inactive). For `CC1CCc2c(sc(NC(=O)Cc3ccccc3)c2C(=O)Nc2ccc(Cl)cc2)C1` (stereo not given), the “activity change, negative = inhibition” value was -7.58% [at 57.1 µM] (inactive).

Regarding `Nc1cc(-c2ccccc2)c[nH]c1=O`, the Potency was 8.91 µM (active). Same read-out and setting: the result for `Nc1nc2cc(S(=O)(=O)NC3=NCCCCC3)ccc2s1` reads 20 µM (active). `CCOC(=O)c1c(N)sc2c1CCOC2`: the “activity change, negative = inhibition” value was -10.4% [at 57.1 µM] (inactive). Regarding `COc1ccc2[nH]c(=O)c(CNc3ccccc3OC)cc2c1`, the Potency was 25.1 µM (active). For the molecule `COc1ccc(NC(=O)C2CCN(S(=O)(=O)c3c(C)noc3/C=C/c3cccs3)CC2)cc1Cl`, the “activity change, negative = inhibition” value is -9.5% (inactive).

With `O=C(Nc1nnc(S(=O)(=O)Nc2ccccc2)s1)C1CCCCC1`, the “activity change, negative = inhibition” value is -17.4% (inactive).

In the case of `O=S(=O)(c1ccc(NC(=S)N/N=C/c2ccc(N3CCOCC3)cc2)cc1)N1CCOCC1`, the “activity change, negative = inhibition” value is -9.1% (inactive). Consider `O=C(Nc1ccc(-c2nc3ccccc3o2)cc1)c1ccc(N2CCOCC2)c([N+](=O)[O-])c1`, for which the Potency was 1.12 µM (active).

Turning to `Oc1ccccc1CNc1cccc2cccnc12`, the Potency was 39.8 µM (active). `COC(=O)c1c(NC(=O)C(C)(C)C)sc2c1C(C(=O)OC)CC2` (stereo not given): the “activity change, negative = inhibition” value is -17.1% (inactive). On to `COc1ccc(CNC(=O)Cn2nc(C)n3cccc3c2=O)cc1`, for which the “activity change, negative = inhibition” value is -7.15% (inactive). As for `CCN(CC)C(=O)c1nn(-c2ccc(OC)cc2)c(=O)c2c(N)scc12`, the Potency is 10 µM (active). Consider `CN(c1ccccc1)S(=O)(=O)c1nnc(NC(=O)C2CCCCC2)s1`, for which the Potency was 22.4 µM (active).
